Source: PubChem BioAssay (EPA / NIEHS)
Inconclusive results are not listed. Activity calls are given as the source filed them. The calls were made as follows, unless noted: active = hit-call score of the fitted dose curve at least 0.9, where 1 is the maximum; inconclusive = response in the unintended direction; inactive = score below 0.9.

Columns and labels:
[1] = CCTE_Mundy_HCI_iCellGluta_NOG_NeuriteLength: CCTE's Neurite Outgrowth Assay in iCellGluta cells for Neurite Length, Mundy Lab (AID 2284318)
Outline: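 Automated high-content imaging of betaIII-tubulin (Alexa Fluor-488) and Hoechst-stained cells gave neurite length, normalized to the DMSO baseline.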

IYD (gene 389434) = test: CCTE_GLTED_hIYD: CCTE's human Iodotyrosine Deiodinase (xIYD) Inhibition Assay, Great Lakes Toxicology and Ecology Division (GLTED) Lab (AID 2284317);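 also: cell-free human IYD enzyme made in baculovirus insect cells; iodide freed from monoiodotyrosine measured by cerium arsenite color change at 420 nm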
Outline: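 First, recombinant human IYD (baculovirus-insect cells), MIT and chemical incubated 3 h. Next, iodide isolated on Dowex. Finally, Sandell-Kolthoff rate read at 420 nm, with platewise normalization to MNT and solvent controls.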

[2] = CCTE_Deisenroth_5AR_NBTE_donor: CCTE's 5alpha-reductase NanoBRET Target Engagement Assay […], Deisenroth Lab (AID 2284319; active = hit-call score of the fitted dose curve at least 0.9, where 1 is the maximum; inactive = score below 0.9); settings: actives raise or lower the signal
Outline: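 HEK293T cells transiently expressing SRD5A2-NanoLuc, exposed 5 h to chemicals (8 points, 10 nM - 29.9 uM), with testosterone tracer for the final 2 h. Donor luminescence at 460 nm read after Nano-Glo substrate plus extracellular NanoLuc inhibitor; bidirectional fit versus DMSO.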

[3] = CCTE_Deisenroth_5AR_NBTE_acceptor: CCTE's 5alpha-reductase NanoBRET Target Engagement Assay - Autofluorescence Screen, Deisenroth Lab (AID 2284321; active = hit-call score of the fitted dose curve at least 0.9, where 1 is the maximum; inactive = score below 0.9;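 also: compound fluorescence in the acceptor channel under 460 nm excitation flags autofluorescence artifacts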); settings: actives raise or lower the signal
Outline: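 Acceptor-channel fluorescence flags artifacts, with excitation fixed at 460 nm. Nominal 100 uM chemical samples were read in triplicate runs, and signal changes were fitted in both directions relative to DMSO.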

SRD5A2 (gene 6716) = test: CCTE_Deisenroth_5AR_NBTE_ratio: CCTE's 5alpha-reductase NanoBRET Target Engagement Assay - Ratio, Deisenroth Lab (AID 2284322; active = hit-call score of the fitted dose curve at least 0.9, where 1 is the maximum; inactive = score below 0.9); settings: actives raise or lower the signal
Outline: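 Reverse-transfect HEK293T with pNLF1-C-SRD5A2, express 20 h. Pre-incubate cells with chemical 3 h (8-point series, 10 nM - 29.9 uM, duplicate). Add testosterone tracer, 2 h more. Add substrate/inhibitor, read donor and acceptor emission.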

[4] = TAMU_PeakParms_SingleDonor1434_Asystole: Texas A&M University (TAMU) 1.5-hr Human Induced Pluripotent Stem Cell (iPSC)-derived Cardiomyocytes Calcium (Ca+2) Flux Assay for Cardiotoxicity: Asystole (quiescence of beating) (AID 2284328)
Outline: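 Average Ca2+-flux peak frequency (beats/s) was recorded in single-donor iPSC-derived cardiomyocytes after 90 min exposure (0.2–100 uM final, 0.5% DMSO). Asystole POD set as EC95 against DMSO, no preprocessing.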

[5] = test system: Brachyury (BRA) Protein Expression, Deisenroth Lab, TBXT (gene 6862); test: CCTE_Deisenroth_DEVTOX-GLR_legacy_Bra: (Legacy) CCTE's DevTox GLR-Endo Assay Evaluation of Brachyury (BRA) Protein Expression, Deisenroth Lab (AID 2284329; active = hit-call score of the fitted dose curve at least 0.9, where 1 is the maximum; inactive = score below 0.9)
Outline: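 Human pluripotent RUES2-GLR line was exposed twice during 48 h differentiation to a 10-point series, 1 nM - 200 uM. Fraction of Bra-positive cells was scored by imaging against pluripotent baseline and fitted after 0.2% DMSO subtraction.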

[6] = CCTE_Deisenroth_DEVTOX-GLR_legacy_CellCount: (Legacy) Viability Assessment in CCTE's DevTox GLR-Endo Assay, Deisenroth Lab (AID 2284331; active = hit-call score of the fitted dose curve at least 0.9, where 1 is the maximum; inactive = score below 0.9); settings: actives raise or lower the signal
Outline: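 Human pluripotent RUES2-GLR cells differentiated 48 h with two 24-h-interval exposures, 10-point 1 nM–200 uM series, 0.2% DMSO. Fixed nuclei counted by high-content imaging (5 fields/well); bidirectional fit vs DMSO, n≥4.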

[7] = IUF_NPC2-5_cytotoxicity_72hr: Cytotoxicity Assessment at 72 hours in the Leibniz Research Institute for Environmental Medicine (IUF) Neural Progenitor Cell Migration and Differentiation Assay for Cytotoxicity (NPC2-5) (AID 2284306);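 also: LDH release into supernatant measured by resorufin fluorescence marking membrane damage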
Outline: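 Membrane integrity loss was scored from fluorescence (RFU) of resorufin generated by LDH in culture supernatant, 72 h after dosing. Differentiating human progenitor spheres received seven serial compound concentrations alongside a solvent control.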

[8] = IUF_NPC2-5_cytotoxicity_120hr: Cytotoxicity Assessment at 120 hours in the Leibniz Research Institute for Environmental Medicine (IUF) Neural Progenitor Cell Migration and Differentiation Assay (NPC2-5) (AID 2284307)
Outline: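 Membrane-integrity loss measured as LDH activity in medium supernatant via resazurin-to-resorufin fluorescence after 120 h exposure. hNPC spheres from GW 16-19 fetal cortex differentiated on poly-D-lysine/laminin, 37C, medium half-refreshed day 3; seven concentrations, DMSO max 0.1%.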

[9] = IUF_NPC2-5_cell_number_120hr: Cell Number Assessment at 120 hours in the Leibniz Research Institute for Environmental Medicine (IUF) Neural Progenitor Cell Migration and Differentiation Assay (NPC2-5) (AID 2284308; active = hit-call score of the fitted dose curve at least 0.9, where 1 is the maximum; inactive = score below 0.9;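 also: count of Hoechst-stained nuclei in migration zone around plated human neural progenitor spheres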)
Outline: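 Counting of all Hoechst-stained nuclei in the migration area at 120 h, versus DMSO control. Primary hNPC spheres differentiated on poly-D-lysine/laminin in N2 medium at 37C, dosed from day 0 (7 concentrations, DMSO ≤0.1%), half-refed day 3.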

[10] = IUF_NPC2-5_viability_120hr: Viability Assessment at 120 hours in the Leibniz Research Institute for Environmental Medicine (IUF) Neural Progenitor Cell Migration and Differentiation Assay (NPC2-5) (AID 2284312; active = hit-call score of the fitted dose curve at least 0.9, where 1 is the maximum; inactive = score below 0.9)
Outline: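 Alamar blue resorufin fluorescence read after 5 days of differentiation, with compound present from day 0 and replenished at day 3. Primary hNPC spheres on laminin-coated plates, 37C; seven concentrations plus solvent control, fitted against DMSO.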

[11] = IUF_NPC1_cytotoxicity_72hr: Cytotoxicity Assessment at 72 hours in the Leibniz Research Institute for Environmental Medicine (IUF) Neural Progenitor Cell Proliferation Assay (NPC1) (AID 2284332);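 also: rising LDH signal means more cytotoxicity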
Outline: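 hNPC spheres (fetal brain, gestational week 16-19) grown under proliferative EGF/FGF conditions, pH 7.2-7.6, were treated continuously for 72 h. Cytotoxicity came from LDH-coupled resazurin fluorescence in each well's supernatant.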

[12] = IUF_NPC4_neurite_area_120hr: Leibniz Research Institute for Environmental Medicine (IUF) 120-hour Neuronal Morphology Assay for Neurite Area (NPC4) (AID 2284305)
Outline: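 Neurite area is read out as the mean pixel area, excluding nuclei, of skeletonized TUBB3-positive neurons imaged after 120 h. Primary human neural progenitor spheres differentiated on poly-D-lysine/laminin with compound present from day 0. Activity was referenced to DMSO controls.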

CCCCNC(=O)n1c(NC(=O)OC)nc2ccccc21
outcome [1]: inactive

N#Cc1cc(Br)c(O)c(Br)c1
outcome (IYD (gene 389434)): inactive

C=CCC1=C(C)[C@@H](OC(=O)[C@@H]2[C@@H](C=C(C)C)C2(C)C)CC1=O
AC50 [1]: 5.87 µM (active)

OC(c1ccc(Cl)cc1)(c1cncnc1)c1ccccc1Cl (centres undefined)
outcome (IYD (gene 389434)): inactive

Oc1ccccc1-c1ccccc1
outcome (IYD (gene 389434)): inactive
outcome [2]: inactive
outcome [3]: inactive
AC50 (SRD5A2 (gene 6716)): 31.5 µM (active)
outcome [4]: inactive

COC(=O)c1ccccc1C(=O)OC
outcome [5]: inactive
outcome [6]: inactive

CCCCOC(=O)c1ccccc1C(=O)OCCCC
outcome [7]: inactive
outcome [8]: inactive
outcome [9]: inactive
outcome [10]: inactive
outcome (IYD (gene 389434)): inactive
outcome [1]: inactive
outcome [11]: inactive

CO/C=C(/C(=O)OC)c1ccccc1Oc1cc(Oc2ccccc2C#N)ncn1
outcome [12]: inactive
outcome [7]: inactive
outcome [8]: inactive
outcome [9]: inactive
outcome [10]: inactive
AC50 [1]: 18.9 µM (active)
outcome [11]: inactive

COP(=S)(OC)Oc1nc(Cl)c(Cl)cc1Cl
outcome [8]: inactive
outcome [9]: inactive
outcome [10]: inactive
AC50 [1]: 23.9 µM (active)
outcome [11]: inactive

N#CC(CCc1ccc(Cl)cc1)(Cn1cncn1)c1ccccc1 (centres undefined)
outcome [2]: inactive
outcome [3]: inactive
outcome (SRD5A2 (gene 6716)): inactive

COc1ccc(C(c2ccc(OC)cc2)C(Cl)(Cl)Cl)cc1
outcome [2]: inactive
outcome [3]: inactive
outcome (SRD5A2 (gene 6716)): inactive

CCOC(=O)CC(SP(=S)(OC)OC)C(=O)OCC (centres undefined)
outcome [12]: inactive
outcome [8]: inactive
outcome [9]: inactive
outcome [10]: inactive
AC50 [1]: 2.98 µM (active)
outcome [11]: inactive

CC1COC(Cn2cncn2)(c2ccc(Oc3ccc(Cl)cc3)cc2Cl)O1 (centres undefined)
outcome (IYD (gene 389434)): inactive

CCOc1cc(Oc2ccc(C(F)(F)F)cc2Cl)ccc1[N+](=O)[O-]
outcome [12]: inactive
outcome [7]: inactive
outcome [8]: inactive
outcome [9]: inactive
outcome [10]: inactive
AC50 [1]: 73.7 µM (active)
outcome [11]: inactive

COP(N)(=O)SC (centres undefined)
outcome [12]: inactive
outcome [7]: inactive
outcome [8]: inactive
outcome [9]: inactive
outcome [10]: inactive
outcome [1]: inactive
outcome [11]: inactive

CNC(=O)ON=CC(C)(C)SC
outcome [12]: inactive
outcome [7]: inactive
outcome [8]: inactive
outcome [9]: inactive
outcome [10]: inactive
outcome [4]: inactive
outcome [11]: inactive
